Data from paper PMC4336329 (PLoS ONE, 2015).
The whole screen tested about 310,000 compounds, of which about 2,200 (0.71%) showed an effect of 50% or more. Effects have a minus sign here. Many of the other results were omitted from the sample, so strong results are more common in it than they were.

These compounds were tested against human ether-à-go-go-related gene (hERG) potassium channel (human, UniProt Q12809) (assay: primary screen, population patch clamp on CHO cells stably expressing hERG; higher = less effect of the substance).
Chain of human ether-à-go-go-related gene (hERG) potassium channel (Q12809 whole entry, looked up): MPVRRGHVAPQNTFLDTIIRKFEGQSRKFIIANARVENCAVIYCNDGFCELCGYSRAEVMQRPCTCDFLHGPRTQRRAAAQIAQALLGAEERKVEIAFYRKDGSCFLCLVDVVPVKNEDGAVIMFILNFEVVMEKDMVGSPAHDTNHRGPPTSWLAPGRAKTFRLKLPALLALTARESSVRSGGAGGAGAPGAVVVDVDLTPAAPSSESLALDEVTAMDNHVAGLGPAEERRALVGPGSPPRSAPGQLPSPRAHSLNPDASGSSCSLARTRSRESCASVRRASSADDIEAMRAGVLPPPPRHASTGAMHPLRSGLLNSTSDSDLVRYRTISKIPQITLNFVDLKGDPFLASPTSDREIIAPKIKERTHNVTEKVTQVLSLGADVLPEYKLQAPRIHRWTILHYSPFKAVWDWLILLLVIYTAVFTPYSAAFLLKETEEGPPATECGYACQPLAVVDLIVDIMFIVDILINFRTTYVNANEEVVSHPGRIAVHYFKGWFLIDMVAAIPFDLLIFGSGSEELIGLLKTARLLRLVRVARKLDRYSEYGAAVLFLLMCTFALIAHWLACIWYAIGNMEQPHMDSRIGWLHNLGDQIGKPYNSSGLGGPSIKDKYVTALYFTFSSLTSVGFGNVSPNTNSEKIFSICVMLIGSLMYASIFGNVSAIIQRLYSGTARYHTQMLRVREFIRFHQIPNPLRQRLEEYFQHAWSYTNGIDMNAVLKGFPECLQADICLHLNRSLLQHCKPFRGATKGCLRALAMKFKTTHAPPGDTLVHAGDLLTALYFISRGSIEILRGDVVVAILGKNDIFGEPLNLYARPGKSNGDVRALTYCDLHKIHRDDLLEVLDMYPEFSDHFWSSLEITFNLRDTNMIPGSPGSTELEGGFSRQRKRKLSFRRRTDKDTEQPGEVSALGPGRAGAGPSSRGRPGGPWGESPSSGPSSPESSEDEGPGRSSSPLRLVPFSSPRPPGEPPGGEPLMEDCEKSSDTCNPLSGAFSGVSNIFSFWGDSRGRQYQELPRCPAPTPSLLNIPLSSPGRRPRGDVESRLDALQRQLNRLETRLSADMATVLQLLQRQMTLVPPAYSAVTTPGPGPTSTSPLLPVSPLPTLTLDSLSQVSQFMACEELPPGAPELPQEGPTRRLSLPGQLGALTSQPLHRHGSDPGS

SMILES	hERG current change (%, negative = inhibition) at 1uM
O=C(CCS(=O)(=O)c1cccs1)Nc1ccc(C(=O)NC2CCN(Cc3ccccc3)CC2)cc1	7.84%
CCCCCCCn1c2c(c(=N)c3ccccc31)CCC2.I	-89.6%
O=C(Cc1ccccc1)N1CCC2(CC1)NCCc1[nH]cnc12	20.4%
O=C(CN1CCN(CC(=O)Nc2ccccn2)CC1)Nc1ccccn1	-9.95%
c1ccc2c(c1)nc(NCc1ccc3c(c1)OCO3)n2CCN1CCOCC1	-40.7%
COc1ccc([N+](=O)[O-])cc1NS(=O)(=O)c1ccc(Cl)c(C(=O)Nc2sc3c(c2C#N)CCCCC3)c1	17.4%
CCC(=O)c1ccccc1OCCCN1CCC(Cc2ccccc2)CC1.O=C(O)C(=O)O	-87%
Clc1ncc(CSc2ccccc2)s1	5.7%
CC(C)c1nc2sc3c(c2c(=O)o1)CCCC3	9.49%
Fc1ccc(CSc2ccc3nnc(-c4cccnc4)n3n2)cc1	-31.8%
Cc1cccc(OCC(O)Cn2c(=N)n(CCN3CCOCC3)c3ccccc32)c1.Cl (centres unmarked)	-8.29%
CCn1cc(CN(C)C(=O)/C=C/c2ccc([N+](=O)[O-])cc2)c(C)n1	-35.3%
CCOc1ccc(C(C)=O)cc1CN1C(=O)NC2(CCCCCC2)C1=O	13.5%
O=S(=O)(NC1CC1)c1ccc(F)c(F)c1	10.1%
CCCN1C2=NCCN2c2ccccc21.Cl	0.0662%
CCCCn1cnc2c(c(-c3ccccc3)c(-c3ccccc3)n2Cc2ccco2)c1=N	-45.6%
CC(Oc1ccccc1)C(=O)NC1CCN(Cc2ccccc2)CC1 (centres unmarked)	-5.84%
CC1CC(C)CN(CCCCOc2ccc([N+](=O)[O-])cc2)C1.O=C(O)C(=O)O (centres unmarked)	-80.3%
OC(COc1ccc(OCC(O)CN2CCN(Cc3ccccc3)CC2)cc1)CN1CCN(Cc2ccccc2)CC1 (centres unmarked)	6.14%
CC1CN(C(=O)c2c([N+](=O)[O-])cnn2C)CC(C)O1 (centres unmarked)	1.78%
CN(CCOc1ccccc1)C(=O)C1CCC(=O)N(CCc2ccc(Cl)cc2)C1 (centres unmarked)	-51.2%
CCN(CC)CCN1C(=O)Cn2c(C)c(C)c3cccc1c32.O=C(O)C(O)C(O)C(=O)O	-56.1%

SMILES	hERG current change (%, negative = inhibition) at 1uM
COc1ccc(OCc2cc(C(=O)NCC(C)(C)N3CCOCC3)no2)c(Cl)c1	0.582%
O=C(Nc1ccccc1N1CCN(C(=O)c2ccc(Cl)cc2)CC1)c1ccc2c(c1)OCO2	-5.35%
O=C(O)c1cccc(O)c1O	8.42%
O=c1cc(-c2ccccc2F)oc2ccccc12	2.56%
Cc1ccc(N2C(=O)CC(NCc3ccc4c(c3)OCO4)C2=O)cc1Cl (centres unmarked)	-12.2%
Cl.Nc1nc(-c2ccc3c(c2)OCCO3)cs1	14.3%
COC(=O)C1=C(C(=O)OC)SC2(S1)C(C(=O)OC)=C(C(=O)OC)SC1=C2c2cccc(C)c2NC1(C)C	-79.1%
CCOC(=O)c1c(C2CC2)csc1NC(=O)CSCc1c(C)noc1C	11.4%
N=c1c2c(ncn1Cc1ccco1)Oc1c(ccc3ccccc13)C2c1ccccc1 (centres unmarked)	1.59%
Cc1[nH]n(-c2ccc([N+](=O)[O-])cc2)c(=O)c1C=NCCN1CCN(C(=O)c2ccc(Br)cc2)CC1	-77.4%
CCCn1c2c(c(=N)c3c1CCC3)CCC2.I	8.15%
Cc1cc(C)n(-c2nc(-c3ccccc3)cs2)n1	1.91%
O=C(Cn1nnc(-c2ccccc2-n2cnnn2)n1)c1ccccc1	5.12%
COc1cc(CN2CCC(Oc3cc(C(=O)NC4CC4)ccc3OC)CC2)cc(OC)c1	-62%
Cc1cc(N2CCN(S(=O)(=O)c3ccccc3)CC2)c2ccccc2n1	-78.6%
CCn1c(SCC(=O)Nc2nc(C)cs2)nnc1-c1ccoc1C	10.4%
CC(C)NC(=O)NS(=O)(=O)c1cnccc1NC1CC2CCC1C2 (centres unmarked)	9.06%
CCOc1ccc(OCCNC2CCCC2)cc1	2.09%
COc1cc2c(c(OC)c1OC)-c1c(cc(OC)c(OC)c1OC)C[C@H](C)[C@H](C)C2	-22.5%
CCn1c(SCC(=O)Nc2ccc(C(C)=O)cc2)nc2nc3c(cc2c1=O)COC(C)(C)C3	14.1%
CC(C)(C)c1ccc(COn2ccnc2)cc1	21%
Cc1c(C(=O)NCCCN2CCOCC2)sc2nc(-c3ccc(F)cc3)cn12	-16.8%

SMILES	hERG current change (%, negative = inhibition) at 1uM
CN(c1cccc(NC(=O)CN(c2cccc(F)c2)S(C)(=O)=O)c1)S(C)(=O)=O	11.3%
Cc1cc(N2CCN(c3ccc(C(F)(F)F)cc3[N+](=O)[O-])CC2)c2ccccc2n1	-64.2%
O=C(CSc1nc(C2CC2)n(-c2ccccc2)n1)NCc1ccco1	-3.27%
COc1ccccc1NC(=S)NC(NC(=O)c1ccco1)C(Cl)(Cl)Cl (centres unmarked)	4.44%
Cc1ccc(NC(=O)CN2C(=O)NC(C)(c3ccc(Cl)cc3)C2=O)cc1 (centres unmarked)	14.4%
Cc1ccccc1N1C(=O)C(Oc2ccc(Cl)cc2)C1CNCCCOC(C)C (centres unmarked)	-3.82%
COc1ccc2c(c1OC)CN(C)CCc1cc3c(cc1C(O)C2)OCO3 (centres unmarked)	-0.22%
CCOc1ccc(CNC(=O)C2CCCN(c3nnc(C)c4c(C)n(-c5ccccc5)nc34)C2)cc1 (centres unmarked)	8.87%
Cc1ccc(C)c(N2CCN(C(=O)c3ccc(Cn4c(=O)[nH]c5ccccc5c4=O)cc3)CC2)c1	11.6%
CCN(CC(=O)NCc1ccc(F)cc1)C(=O)c1ccc(Cl)cc1	-2.66%
Brc1ccc(-c2cn3c(n2)CCc2ccc4cccnc4c2-3)cc1	10.5%
Cc1ccc(C(=O)NCCN2C3=NC[C@H](Cc4ccc(O)cc4)N3C[C@H]2Cc2ccc(O)cc2)cc1Br	-9.94%
COc1cc2c(cc1OC)C(COc1cc(C)cc(C)c1)N(C(C)=O)CC2 (centres unmarked)	2.4%
NS(=O)(=O)c1ccc(CCNC(=O)c2ccccc2F)cc1	4.79%
O=S1(=O)CCC(NCC2CCCO2)C1 (centres unmarked)	12.9%
Cc1cccc(CN2CCN(Cc3ccc(-n4cccn4)cc3)CC2CCO)n1 (centres unmarked)	-1.6%
O=C(O)Cc1ccc(O)c(F)c1	4.7%
COc1ccccc1NC(=O)CSc1nnnn1C	16.4%
CCOC(=O)c1c(CN(CC)CC)n(-c2ccccc2)c2ccc(O)cc12	-45.6%
O=C(O)c1ccc(S(=O)(=O)c2ccc3c(c2)C(=O)N(NC(=O)c2ccncc2)C3=O)cc1	5.01%
C/C(=N/NC(=O)c1ccc(Br)o1)c1cccc(NC(=O)c2ccc(C)o2)c1	-58%
CSCCC(=O)N(C)CC1CCN(CCc2cccc(C(F)(F)F)c2)CC1	-27.3%

SMILES	hERG current change (%, negative = inhibition) at 1uM
CC1(C)CC(=O)C2=C(C1)N(c1ccc(F)cc1)C(N)=C(C#N)C2c1cccs1 (centres unmarked)	4.89%
COc1ccc(NC(=O)CN2CCC(C(N)=O)CC2)cc1	2.62%
O=C(Nc1ccccc1N1CCN(C(=O)c2ccc(Cl)cc2)CC1)c1cccc(F)c1	-81.2%
COc1ccccc1NC(CC(=O)c1ccccc1)C(=O)OCC(=O)c1ccc(F)cc1 (centres unmarked)	-11.1%
OC(COc1ccc(OCC(O)CN2CCCCC2)cc1)CN1CCCCC1 (centres unmarked)	18.1%
COc1ccc(CN2CCOCCOCCN(Cc3ccc(OC)cc3)CCOCCOCC2)cc1	-84.1%
Cn1c(=O)[nH]c(=O)c2c1nc(CN1CCN(Cc3ccccc3)CC1)n2CC(N)=O	6.48%
CC(NC(=O)c1ccc2c(c1)OCO2)C1CCCO1 (centres unmarked)	-0.0414%
COc1cc2c(cc1OC)CN(CC(=O)Nc1ccc3c(c1)OCO3)CC2	14.5%
Cc1cc(NC(=O)CSc2nc3c(c(=O)n2-c2ccccc2)SC(C)C3)no1 (centres unmarked)	-8.78%
O=C(Nc1ccccc1)C1CC=CCC1C(=O)OCC1CCCO1 (centres unmarked)	-5.31%
O=S(=O)(c1ccc(Cl)cc1)N1CCN(C2CCCCCC2)CC1	1.61%
O=c1[nH]c(CN2CC=C(c3ccccc3)CC2)nc2scc(-c3cccs3)c12	14.1%
COc1ccc(CN2CCCC(C(=O)c3ccc(Cl)cc3)C2)cc1Cn1cccn1 (centres unmarked)	-78.4%
C[C@@H]1CC=C[C@H]2[C@H]1C(=O)N(Cc1ccccc1)[C@H]2c1ccc(-c2ccoc2)cc1F	17.9%
COCCNC(=O)C(OC(=O)c1cc2oc(C)cc2n1C)C(C)C (centres unmarked)	7.23%
COc1cc2c(cc1OC)CN(c1nc(CN3CCCCC3)nc3sc4c(c13)CCCC4)CC2	-57.3%
CCc1noc(C)c1C(=O)Nc1sc(C(=O)N(C)C)c(C)c1C(=O)OC	-6.16%
O=C(O)C(=O)O.O=[N+]([O-])c1ccc(OCCN2CCNCC2)cc1	-52.2%
COc1ccc(S(=O)(=O)N2N=C(c3cccc(NS(C)(=O)=O)c3)CC2c2ccco2)cc1 (centres unmarked)	16.4%
